Data from the OligoGym collection.

molecular target: DSPP; assay: pooled miR-30 sensor sort-seq; sequence = guide strand; settings: shRNA

Going from TATGTTGACAACCTCTCCTTGT to TGTACTGACACATTTGATCTTG, the sensor-assay potency score (higher = more potent) falls from 0.37 to 0.307.

Compared with TCTATCACCTTCATGCACCAGG, TTGGACAACAGCGACATCCTCA is lower in sensor-assay potency score (higher = more potent): 0.183 for the first, 0.0891 for the second.

Compared with TTGTGTCTTGACATTGCCTTTG, TATGTAGAAAAACTCTTCCCTC is higher in sensor-assay potency score (higher = more potent): -0.762 for the first, -0.0837 for the second.

Going from TTTCTGAATTAGCATCATCATT to TTATTAGTGTCTGATGTGCTAT, the sensor-assay potency score (higher = more potent) rises from -1.5 to -0.602.

Compared with TTTGCTTTCTCTATGGTTGAGC, TTGCTGTCACTGCTGTCGCTGC is lower in sensor-assay potency score (higher = more potent): 0.0105 for the first, -0.804 for the second.

First: TTTATCCTCTTTACCTTCGTTG
Second: TTGCTATCACTGCTGTTGCTGC
The sensor-assay potency score (higher = more potent) of the first is higher: -0.331 for the first, -0.741 for the second.

First: TTGCTGCTGTCTGACTTGCTGT
Second: TTGTCTGTACTGTTATTGCTTC
The sensor-assay potency score (higher = more potent) of the first is lower: -1.02 for the first, -0.739 for the second.

Going from TACTTGAGGTCCATCTTCTTGG to TTACTGTCACTATCACTGCTGT, the sensor-assay potency score (higher = more potent) rises from -0.264 to -0.164.

For TATTCTTATCAGTATTTCCATT, the sensor-assay potency score (higher = more potent) was -0.803.
